# SARS PLpro yeast: SARS-CoV PLP inhibition in yeast; Potency, µM (doses to about 32.9 µM), for the others: at the highest dose activity, positive = growth rescue, usual class: activators; S. cerevisiae expressing SARS-CoV PLpro, growth rescue; actives 0.19% (n = 330,000); AID 485353; calls by dose curve; note: 0% is about no effect; nearly all actives have a fitted effect of over 55% in size
# Pf growth 48h: inhibits P. falciparum growth in the first generation, 48 h. Potency, µM (series often up to 28.7 µM), inactives show at the highest dose activity change, negative = inhibition, actives largely listed as inhibitors. P. falciparum luciferase growth in erythrocytes, 48 h. actives 5.9% (n = 310,000); note: % is set by controls: 0 for no effect and ±100 for the full control effect
#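 Luciferase-expressing P. falciparum in infected erythrocytes (2% hematocrit, 0.1% parasitemia final) in RPMI 1640/0.5% Albumax were exposed to compound for 48 hours at 37 C, 5% CO2; growth read as luminescence.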
# Pf growth 96h: P. falciparum growth inhibition at 96 hours | Potency, µM (titrated, usually from 28.7 µM), without a hit: at the top dose activity change, negative = inhibition, usual class: inhibitors | actives 6.9% (n = 320,000) | P. falciparum luciferase reporter growth, 96 h | AID 504834; note: % is set by controls: 0 for no effect and ±100 for the full control effect
#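 P. falciparum expressing integrated firefly luciferase, in erythrocytes at 2% hematocrit, 0.05% parasitemia, incubated with compounds 96 h at 37 C, 5% CO2. Growth inhibition read as loss of luminescence; two-generation exposure targets delayed-death apicoplast inhibitors.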
# NS1 inh: influenza NS1 inhibition | Potency, µM (titrated, usually from 46.1 µM), inactives show at the top dose activity, positive = more growth | actives 0.4% (n = 270,000); calls by dose curve; note: actives are rising curves; nearly all actives have a fitted effect of over 50% in size
#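 Growth recovery, yeast-based: influenza A NS1 expressed in S. cerevisiae causes slow growth, and suppressors are detected by OD600. The parent strain without NS1 is used as positive control.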
# RE007 growth inh: less growth of the S. pombe RE007 Vpr strain; AID 651644; actives 0.21% (n = 360,000); Potency, µM (highest dose often 92.2 µM), for inactives: at the top dose activity change, negative = less growth, hits mostly inhibitors; S. pombe RE007 Vpr strain, BacTiter-Glo ATP luminescence, 24 h; active = well fitted falling curve with a large enough effect; inconclusive = small, poorly fitted or top-dose-only effect; inactive = no such curve, though single readings can be large or run the other way; note: % is set by controls: 0 for no effect and ±100 for the full control effect; nearly all actives have a fitted effect of over 50% in size
#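 Fission yeast strain RE007, carrying one chromosomally integrated HIV-1 vpr copy, was seeded at OD 0.01 in PMG+AL medium with 23 nL pinned compound. After 24 h at 30 °C and 99% humidity, viability was read by BacTiter-Glo luminescence.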
# An asterisk follows results filed as active; ? = inconclusive; · = no result given; [ ] = remark or other dose. Only some compounds are listed: those with a hit (about 9.5% of all), similar ones and a draw of the others. Unless noted, calls come from the whole dose curve; as a rule, active = well fitted inhibition curve with a large enough effect; inconclusive = small, poorly fitted or top-dose-only effect, or another doubt; inactive = no such curve, though single readings can be large or run the other way. Potency is the fitted concentration of half-maximal effect.
SMILES,SARS PLpro yeast,Pf growth 48h,Pf growth 96h,NS1 inh,RE007 growth inh
O=C(O)c1ccc2c(c1)C(=O)N([C@H](Cc1ccc(-c3ccccc3)cc1)C(=O)O)C2=O,-13.7%,?,-0.1%,·,·
Clc1ccccc1Oc1cnc2ccccc2n1,3.8%,2.62µM*,-21.4%,-3.6%,-13.5%
CCCCCCOc1ccc(C(=N)N(CCCC)CCCC)c2ccccc12,·,12µM*,8.49µM*,·,·
COc1ccc(C(=O)N/C(=C/c2cccs2)C(=O)NC(C)(C)C)cc1OC,1.4%,-15.8%,0.7%,4.6%,-0.9%
Cc1cccc(C)c1NC(=O)C1CCCN1C(=O)Nc1cccc(F)c1 (configuration not stated),-0.1%,3.2%,?,4.5%,-1.7%
COC(=O)c1ccc(CNC(=O)Cn2cnc3c(SC)nc(N)nc32)cc1,-1.5%,·,·,·,4.4%
CC(C)c1ccc(O)c(N)c1,-3.9%,?,2.94µM*,23.9%,-7.6%
CCOC(=O)c1[nH]c(C)c(C(=O)NCCc2ccc(OC)cc2)c1C,-3.5%,?,4.65µM*,-7.1%,-2.7%
Cc1ccc(CNC(=O)CC2(CC3=NS(=O)(=O)c4ccccc4N3)CCCC2)cc1,14.9%,?,11.7µM*,-21.2%,-2.2%
COc1ccc(CNC(=O)CCSCc2cccc(Cl)c2)c(OC)c1,-4.7%,4.3%,?,-3.2%,7.7%
CCN1C(=O)[C@H]2[C@@H](c3ccc(-c4ccc(F)cc4)cc3)N3CCCC[C@@]3(C(=O)OC)[C@H]2C1=O,1.3%,9.28µM*,13.1µM*,·,-4.5%
Cc1c(Cl)cnc(NC(=O)COC(=O)c2ccc3ncsc3c2)c1Cl,-3.4%,272.1%,160.9%,15.6%,-7.9%
Cc1cccc(C(c2c(C)nn(-c3ccccc3)c2N)c2c(C)nn(-c3ccccc3)c2N)c1,-0.4%,0.0%,?,2.0%,21.9%
N/N=C1/c2ccccc2N[C@H]1OC(=O)Nc1ccccc1,·,·,·,-5.9%,·
CCOc1cc(/C=C/c2ccc3cccc([N+](=O)[O-])c3n2)cc(Cl)c1O,2.8%,9.28µM*,?,6.6%,17.3%
Cc1ccc(S[C@@H](CCN2CC[C@H](NC(=O)OCc3ccccc3)CCC2=O)c2ccccc2)cc1,9.9%,3.0%,?,11.2%,7.4%
O=c1[nH]c2ccccc2c(O)c1-[n+]1ccccc1,1.0%,3.0%,13.6%,-0.6%,4.9%
Cc1ccc(OCC(=O)NCCNC(=O)c2cccnc2)cc1C,-0.1%,2.2%,36.1%,2.3%,4.7%
CCOC(=O)N/N=C\c1ccc(-c2cc(Cl)ccc2Cl)o1,-0.6%,5.22µM*,22.0%,-3.6%,-7.9%
COc1ccc2nc(NC(=O)CCc3cc(OC)c(OC)c(OC)c3)sc2c1,2.0%,?,9.28µM*,·,0.8%
Cc1cccc(C(=O)Nc2cc(S(=O)(=O)N3CCOCC3)ccc2N2CCCC2)c1,0.1%,?,?,·,-5.5%
Cc1ccc(C(=O)C(C(=O)/C=C/c2ccccc2)=C2SCCCS2)cc1,-4.4%,5.22µM*,9.28µM*,?,4.1%
CC(=O)NCCC(=O)NCC1(N(C)Cc2ccccc2)Cc2ccccc2C1,-1.1%,-3.8%,7.6%,15.3%,6.4%
O=C1C=C(c2cccc(Br)c2)C[C@@H](c2ccc3c(c2)OCO3)C1,-21.7%,4.65µM*,?,·,-1.1%
CC(NC(=O)Nc1ccccc1F)C(C)(C)C (configuration not stated),-1.3%,-14.4%,-24.7%,-0.7%,-16.5%
SMILES,SARS PLpro yeast,Pf growth 48h,Pf growth 96h,NS1 inh,RE007 growth inh
CCOC(=O)c1ccc2c(c1)n(Cc1ccccc1)c(C)[n+]2CC,0.6%,?,15.5%,4.2%,?
CCOC(=O)c1cn(CC)c2cc(N3CCOCC3)c(F)cc2c1=O,13.0%,1.85µM*,14.4%,-3.0%,-20.7%
O=C(CCC(=O)Nc1ccc(F)cc1)N/N=C/c1ccccc1,-1.7%,4.2%,1.47µM*,-1.0%,0.1%
O=C1c2ccsc2SCCN1Cc1c(Cl)cccc1Cl,-30.2%,·,6.57µM*,5.2%,-17.5%
CCNS(=O)(=O)c1ccc(CCC(=O)N2CCN(C(=O)OCC)CC2)cc1,-5.6%,-7.1%,?,1.1%,7.3%
Cn1c(SCC(=O)NC2CCCCC2)nnc1-c1cccc(N)c1,-13.2%,-19.4%,4.15µM*,1.2%,17.1%
C/C(=N\NC(=O)C1CCCN(S(=O)(=O)c2ccccc2)C1)c1cccnc1 (configuration not stated),0.9%,3.8%,9.28µM*,5.0%,-4.6%
O=C(CC1CCCCC1)NCc1ccccc1Cl,-0.7%,162.9%,?,-0.8%,2.4%
CSc1ccc(CNC(=O)C2(C)CCN2C(C)C)cc1 (configuration not stated),·,·,·,·,-1.6%[18.4 µM]
COc1ccc(N2C(=O)CC(Nc3ccc(C)cc3)C2=O)cc1 (configuration not stated),?,·,-27.3%,-6.7%,-8.7%
COc1ccc(N(C(=O)c2snc(C(N)=O)c2N)C(C(=O)NC2CCCCC2)c2ccc(F)cc2)c(OC)c1 (configuration not stated),0.2%,?,14.2%,0.8%,10.1%
CCOC(=O)CCCCCN1C(=O)c2cccc3cccc(c23)C1=O,2.1%,33.7%,6.57µM*,10.0%,-10.4%
CC1CCCCN1S(=O)(=O)c1ccc(C(=O)Nc2nnc(-c3ccco3)o2)cc1 (configuration not stated),5.0%,?,4.65µM*,-18.9%,?
CC(=O)N1CCc2cc(S(=O)(=O)NCCC(=O)Nc3cccc(C)c3C)ccc21,5.5%,?,3.7µM*,10.6%,15.9%
O=C(COC(=O)c1c(F)cccc1F)Nc1cccc(S(=O)(=O)N2CCCCC2)c1,·,·,·,·,0.2%
Cc1ccc(C(=O)c2coc3ccc(O)c(CN4CCN(C)CC4)c23)cc1,0.0%,3.7µM*,32.5%,-1.9%,-13.2%
CC1CCCCN1S(=O)(=O)c1ccc(N(C(=O)c2cnccn2)C(C(=O)NC2CCCCC2)c2cccs2)cc1 (configuration not stated),2.0%,11.7µM*,8.28µM*,-2.6%,6.0%
CCOc1ccc(NCc2nnc(SCC(=O)Nc3cc(C)on3)n2-c2ccc(OC)cc2)cc1,4.6%,13.1µM*,?,-15.5%,-2.0%

# Bioassay records deposited in PubChem BioAssay by National Center for Advancing Translational Sciences (NCATS).
